Test results: PubChem BioAssay (NCI)
The panel holds about 83,000 compounds, 20% with a hit somewhere; the sample as a whole holds those more often.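 Single-concentration screen, 48 h exposure, 96-well plates. Endpoint: percent growth. Below 10 = active.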 Values without a mark were called inactive. The source made the active and inactive calls.

System: K-562 leukemia
Assay: NCI-60 one-dose screen, 48 h (100 = growth as untreated, 0 = no growth, -100 = all killed)
Conditions: 10 µM unless noted

Q: How did the growth turn out when `C=C1C(=O)O[C@H]2[C@H]1CC/C(COC(=O)NCCc1c[nH]c3ccccc13)=C\CC[C@@]1(C)O[C@@H]21` was run?
A: The growth was 0.512% (active).

Q: How did the growth turn out when `C/C(=N\Nc1cc(C)c2ccccc2n1)c1ccccn1` was run?
A: Its growth is -41.4% (active).

Q: Which growth does the source give for `COC(=O)CNc1nc(N(C)O)nc(N(C)O)n1` here?
A: The growth was 35%.

Q: With `Cc1ccc(-c2nc([P+](c3ccccc3)(c3ccccc3)c3ccccc3)c(N3C[C@H]4C[C@H](C3)c3cccc(=O)n3C4)o2)cc1` as the molecule, how does the growth read?
A: Its growth is 47.3%.

Q: With `COC(=O)[C@]12CC[C@@H](C)[C@H](C)[C@@H]1C1=CC[C@@H]3[C@@]4(C)CC(=O)[C@H](OC(=O)c5ccco5)[C@@]5(C)COC(=C45)C[C@@]3(C)[C@]1(C)CC2` as the molecule, how does the growth read?
A: The growth was 23.7%.

Q: For `COc1ccc(/C=C/C(=O)NCC(C)O)cc1` (stereo not drawn), which growth is on record?
A: The growth was 122%.

Q: `Cc1nn(-c2ccc(Cl)cc2)c(=O)n1CCn1cnc2ccccc21` was tested. Which growth did it give?
A: The growth was 97.1%.

Q: Which growth does the source give for `CN1CCN(CCOc2ccc(-c3cnc4c(-c5ccccc5F)cnn4c3)cc2)CC1` here?
A: Its growth is -50.3% (active).

Q: For `O=C(NO)c1ccc(Cn2c(=O)n(-c3ccccc3)c(=O)c3ccccc32)cc1`, which growth is on record?
A: The growth was 3.42% (active).

Q: `COc1cccc2c1C(=O)c1c(O)c3c(c(O)c1C2=O)C[C@@](O)(C(=O)CO)C[C@@H]3OC1C[C@H](N)[C@H](O)[C@H](C)O1` (stereo partly drawn) was tested. Which growth did it give?
A: Its growth is -2.21% (active).

Q: For `CCC(CC)C(=O)OC(C)COc1ccc(C(C)(C)C)cc1` (stereo not drawn), which growth is on record?
A: Its growth is 87%.

Q: Which growth does the source give for `Nc1ccc(Cl)cn1` here?
A: Its growth is 107%.

Q: With `CN1CCN(CCOc2ccc(-c3cnc4c(-c5cccc(F)c5)cnn4c3)cc2)CC1` as the molecule, how does the growth read?
A: Its growth is -33.6% (active).

Q: Which growth does the source give for `CCCC1CCCCN1C(=O)OCC(C)C` (stereo not drawn) here?
A: The growth was 103%.

Q: Which growth does the source give for `O=S(=O)(NCCNc1cc(-c2cn(-c3ccccc3)nc2-c2cccc(O)c2)ccn1)c1cccc(F)c1` here?
A: The growth was 7.94% (active).

Q: With `Cc1cccc(C)c1NC(=O)CSC(=S)N1CCCCC1` as the molecule, how does the growth read?
A: Its growth is 87.5%.

Q: With `O=C(/C=C/c1cccc(O)c1)c1ccccc1O` as the molecule, how does the growth read?
A: The growth was 80%.

Q: For `O=C(NO)c1ccc(Cn2c(=O)n(CCc3ccc(O)cc3)c(=O)c3ccccc32)cc1`, which growth is on record?
A: Its growth is 24.9%.

Q: With `COc1ccc(O)c(-c2cc(-c3ccc(Cl)cc3)c(C#N)c(=O)[nH]2)c1` as the molecule, how does the growth read?
A: Its growth is 23.5%.

Q: How did the growth turn out when `CCC(=O)c1c(C)[nH]c(C)c1C` was run?
A: Its growth is 110%.

Q: With `COc1cc(-c2cc3ncccc3c3nc(OCCN(C)C)c4cccnc4c23)cc(OC)c1OC` as the molecule, how does the growth read?
A: The growth was 7.73% (active).

Q: Which growth does the source give for `O=C(/C=C/c1cccc2ccccc12)Nc1ncc(Cc2ccccc2)s1` here?
A: The growth was 8.6% (active).

Q: For `CC(C)/C=C/CC[C@](C)(O)[C@H]1CC[C@]2(C)[C@@H]1CC[C@@H]1[C@@]3(C)C/C(=C/c4cccc(C(F)(F)F)c4)C(=O)C(C)(C)[C@@H]3CC[C@]12C`, which growth is on record?
A: Its growth is 86.2%.

Q: With `O=C(NCN1C(=O)c2cccc3cccc(c23)C1=O)N1CCC(Cc2ccccc2)CC1` as the molecule, how does the growth read?
A: Its growth is 90.2%.

Q: Which growth does the source give for `COc1cnc2c(c1)C(=O)c1c-2n(CCCNCCN2CCOCC2)c(=O)c2cc([N+](=O)[O-])ccc12` here?
A: Its growth is 0.36% (active).

Q: How did the growth turn out when `CCCCCCCC(=O)SCC/C=C/[C@@H]1CC(=O)NCc2cccc(n2)CN(Cc2ccc3ccccc3c2)CC(=O)N[C@@H](C(C)C)C(=O)O1` was run?
A: The growth was 13.8%.

Q: With `Fc1ccc2nc(-c3cc(-c4ccc5c(c4)OCO5)n[nH]3)[nH]c2c1` as the molecule, how does the growth read?
A: The growth was 15.5%.

Q: For `Cn1cc(-c2nc(-c3cn(C)c4ncccc34)cs2)c2cc(F)ccc21`, which growth is on record?
A: Its growth is 16%.

Q: Which growth does the source give for `NCCn1cc(-c2nc(-c3c[nH]c4ncccc34)cs2)c2ccccc21` here?
A: Its growth is 82.9%.

Q: For `COc1ccc(-c2cc(-c3c(C)oc4cc5occc5c(OC)c4c3=O)nc(N)c2C#N)cc1OC`, which growth is on record?
A: The growth was 32%.

Q: With `CN(C)c1ccc(N)c2ccccc12` as the molecule, how does the growth read?
A: Its growth is 48.4%.

Q: Which growth does the source give for `CN(C)CCCCC(C(=O)CBr)(c1ccccc1)c1ccccc1` here?
A: Its growth is -7.09% (active).

Q: For `O=C1Nc2ccccc2/C1=C/c1cn(CCCn2c3ccccc3c(=O)c3ccccc32)c2ccccc12`, which growth is on record?
A: Its growth is 91.7%.

Q: With `C=C(C)[C@@H]1CC[C@]2(C=NCCCNCCCCNCCCN)CC[C@]3(C)[C@H](CC[C@@H]4[C@@]5(C)CCCNC(C)(C)[C@@H]5CC[C@]43C)[C@@H]12` as the molecule, how does the growth read?
A: Its growth is 20.1%.

Q: `CCCCn1c(-c2ccc(O)cc2)cn2c3c(=O)[nH]c(=O)n(C)c3nc12` was tested. Which growth did it give?
A: The growth was 34.3%.

Q: How did the growth turn out when `Cc1nn(-c2ccc(Br)cc2)c2nc3[nH]c(=O)[nH]c(=O)c3nc12` was run?
A: Its growth is 101%.

Q: How did the growth turn out when `Cc1cc2nc3c4cc(N)ccc4n(CCN(C)C)c3nc2cc1C` was run?
A: Its growth is 5.75% (active).

Q: `COc1ccc(-c2nc3c(c(C)nn3-c3ccc(F)cc3)c(=O)[nH]2)cc1` was tested. Which growth did it give?
A: The growth was 97.1%.

System: MALME-3M melanoma
Assay: as above
Conditions: 10 µM unless noted

Q: Which growth does the source give for `C=C1C(=O)O[C@H]2[C@H]1CC/C(COC(=O)NCCc1c[nH]c3ccccc13)=C\CC[C@@]1(C)O[C@@H]21` here?
A: The growth was -33.5% (active).

Q: `C/C(=N\Nc1cc(C)c2ccccc2n1)c1ccccn1` was tested. Which growth did it give?
A: Its growth is -77.9% (active).

Q: Which growth does the source give for `COC(=O)CNc1nc(N(C)O)nc(N(C)O)n1` here?
A: Its growth is 97.6%.

Q: For `Cc1ccc(-c2nc([P+](c3ccccc3)(c3ccccc3)c3ccccc3)c(N3C[C@H]4C[C@H](C3)c3cccc(=O)n3C4)o2)cc1`, which growth is on record?
A: Its growth is 74.5%.

Q: Which growth does the source give for `COC(=O)[C@]12CC[C@@H](C)[C@H](C)[C@@H]1C1=CC[C@@H]3[C@@]4(C)CC(=O)[C@H](OC(=O)c5ccco5)[C@@]5(C)COC(=C45)C[C@@]3(C)[C@]1(C)CC2` here?
A: Its growth is 21.9%.

Q: Which growth does the source give for `COc1ccc(/C=C/C(=O)NCC(C)O)cc1` (stereo not drawn) here?
A: The growth was 101%.

Q: For `Cc1nn(-c2ccc(Cl)cc2)c(=O)n1CCn1cnc2ccccc21`, which growth is on record?
A: Its growth is 109%.

Q: For `CN1CCN(CCOc2ccc(-c3cnc4c(-c5ccccc5F)cnn4c3)cc2)CC1`, which growth is on record?
A: Its growth is 7.94% (active).

Q: `COc1cccc2c1C(=O)c1c(O)c3c(c(O)c1C2=O)C[C@@](O)(C(=O)CO)C[C@@H]3OC1C[C@H](N)[C@H](O)[C@H](C)O1` (stereo partly drawn) was tested. Which growth did it give?
A: The growth was -57.6% (active).

Q: Which growth does the source give for `CCC(CC)C(=O)OC(C)COc1ccc(C(C)(C)C)cc1` (stereo not drawn) here?
A: The growth was 94.5%.

Q: With `Nc1ccc(Cl)cn1` as the molecule, how does the growth read?
A: Its growth is 99.7%.

Q: With `CN1CCN(CCOc2ccc(-c3cnc4c(-c5cccc(F)c5)cnn4c3)cc2)CC1` as the molecule, how does the growth read?
A: The growth was 60.6%.

Q: With `CCCC1CCCCN1C(=O)OCC(C)C` (stereo not drawn) as the molecule, how does the growth read?
A: The growth was 107%.

Q: `O=S(=O)(NCCNc1cc(-c2cn(-c3ccccc3)nc2-c2cccc(O)c2)ccn1)c1cccc(F)c1` was tested. Which growth did it give?
A: Its growth is 64.9%.

Q: With `Cc1cccc(C)c1NC(=O)CSC(=S)N1CCCCC1` as the molecule, how does the growth read?
A: The growth was 88.4%.

Q: For `O=C(NO)c1ccc(Cn2c(=O)n(CCc3ccc(O)cc3)c(=O)c3ccccc32)cc1`, which growth is on record?
A: Its growth is 39.3%.

Q: For `COc1ccc(O)c(-c2cc(-c3ccc(Cl)cc3)c(C#N)c(=O)[nH]2)c1`, which growth is on record?
A: The growth was 105%.

Q: With `CCC(=O)c1c(C)[nH]c(C)c1C` as the molecule, how does the growth read?
A: The growth was 116%.

Q: For `COc1cc(-c2cc3ncccc3c3nc(OCCN(C)C)c4cccnc4c23)cc(OC)c1OC`, which growth is on record?
A: Its growth is 8.86% (active).

Q: How did the growth turn out when `O=C(/C=C/c1cccc2ccccc12)Nc1ncc(Cc2ccccc2)s1` was run?
A: The growth was 21.7%.

Q: Which growth does the source give for `CC(C)/C=C/CC[C@](C)(O)[C@H]1CC[C@]2(C)[C@@H]1CC[C@@H]1[C@@]3(C)C/C(=C/c4cccc(C(F)(F)F)c4)C(=O)C(C)(C)[C@@H]3CC[C@]12C` here?
A: Its growth is 100%.

Q: `O=C(NCN1C(=O)c2cccc3cccc(c23)C1=O)N1CCC(Cc2ccccc2)CC1` was tested. Which growth did it give?
A: The growth was 96.6%.

Q: `COc1cnc2c(c1)C(=O)c1c-2n(CCCNCCN2CCOCC2)c(=O)c2cc([N+](=O)[O-])ccc12` was tested. Which growth did it give?
A: Its growth is -11.7% (active).

Q: Which growth does the source give for `CCCCCCCC(=O)SCC/C=C/[C@@H]1CC(=O)NCc2cccc(n2)CN(Cc2ccc3ccccc3c2)CC(=O)N[C@@H](C(C)C)C(=O)O1` here?
A: Its growth is 8.13% (active).

Q: How did the growth turn out when `Fc1ccc2nc(-c3cc(-c4ccc5c(c4)OCO5)n[nH]3)[nH]c2c1` was run?
A: The growth was 57.7%.

Q: `NCCn1cc(-c2nc(-c3c[nH]c4ncccc34)cs2)c2ccccc21` was tested. Which growth did it give?
A: Its growth is 73.8%.

Q: How did the growth turn out when `COc1ccc(-c2cc(-c3c(C)oc4cc5occc5c(OC)c4c3=O)nc(N)c2C#N)cc1OC` was run?
A: The growth was 86.4%.

Q: `CN(C)c1ccc(N)c2ccccc12` was tested. Which growth did it give?
A: Its growth is -85.5% (active).

Q: For `CN(C)CCCCC(C(=O)CBr)(c1ccccc1)c1ccccc1`, which growth is on record?
A: Its growth is -55.9% (active).

Q: For `O=C1Nc2ccccc2/C1=C/c1cn(CCCn2c3ccccc3c(=O)c3ccccc32)c2ccccc12`, which growth is on record?
A: The growth was 98.7%.

Q: How did the growth turn out when `C=C(C)[C@@H]1CC[C@]2(C=NCCCNCCCCNCCCN)CC[C@]3(C)[C@H](CC[C@@H]4[C@@]5(C)CCCNC(C)(C)[C@@H]5CC[C@]43C)[C@@H]12` was run?
A: The growth was 103%.

Q: For `CCCCn1c(-c2ccc(O)cc2)cn2c3c(=O)[nH]c(=O)n(C)c3nc12`, which growth is on record?
A: Its growth is 90.7%.

Q: Which growth does the source give for `Cc1nn(-c2ccc(Br)cc2)c2nc3[nH]c(=O)[nH]c(=O)c3nc12` here?
A: The growth was 108%.

Q: How did the growth turn out when `Cc1cc2nc3c4cc(N)ccc4n(CCN(C)C)c3nc2cc1C` was run?
A: Its growth is -16.6% (active).

Q: With `COc1ccc(-c2nc3c(c(C)nn3-c3ccc(F)cc3)c(=O)[nH]2)cc1` as the molecule, how does the growth read?
A: Its growth is 75.3%.
